# Assay outcomes as filed in PubChem BioAssay.
# SNCA expr inhib: SNCA gene expression inhibition. 140,000 compounds, 0.17% hits. HEK-293 SNCA-luciferase knock-in, luminescence, 24 h. Potency, µM (doses to about 57.2 µM), inactives show at the highest dose activity change, negative = inhibition, most hits filed as inhibitors. AID 1671194;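 further: potency means the concentration at half of the fitted maximal effect; plate controls were DMSO cells for no effect and cell-free wells for full effect; nearly all actives have a fitted effect of over 45% in size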
# KDM5B inh: blocks human KDM5B histone demethylase activity. Q9UGL1. KDM5B demethylase, FDH-coupled NADH fluorescence (FDH is formaldehyde dehydrogenase). Potency, µM (highest dose often 57.7 µM), hits mostly inhibitors. 220,000 compounds, 2.6% hits. AID 1347165; further: potency means the concentration at half of the fitted maximal effect; 0% is about no effect; nearly all actives have a fitted effect of over 70% in size
# Target sequence (Q9UGL1 whole entry, looked up): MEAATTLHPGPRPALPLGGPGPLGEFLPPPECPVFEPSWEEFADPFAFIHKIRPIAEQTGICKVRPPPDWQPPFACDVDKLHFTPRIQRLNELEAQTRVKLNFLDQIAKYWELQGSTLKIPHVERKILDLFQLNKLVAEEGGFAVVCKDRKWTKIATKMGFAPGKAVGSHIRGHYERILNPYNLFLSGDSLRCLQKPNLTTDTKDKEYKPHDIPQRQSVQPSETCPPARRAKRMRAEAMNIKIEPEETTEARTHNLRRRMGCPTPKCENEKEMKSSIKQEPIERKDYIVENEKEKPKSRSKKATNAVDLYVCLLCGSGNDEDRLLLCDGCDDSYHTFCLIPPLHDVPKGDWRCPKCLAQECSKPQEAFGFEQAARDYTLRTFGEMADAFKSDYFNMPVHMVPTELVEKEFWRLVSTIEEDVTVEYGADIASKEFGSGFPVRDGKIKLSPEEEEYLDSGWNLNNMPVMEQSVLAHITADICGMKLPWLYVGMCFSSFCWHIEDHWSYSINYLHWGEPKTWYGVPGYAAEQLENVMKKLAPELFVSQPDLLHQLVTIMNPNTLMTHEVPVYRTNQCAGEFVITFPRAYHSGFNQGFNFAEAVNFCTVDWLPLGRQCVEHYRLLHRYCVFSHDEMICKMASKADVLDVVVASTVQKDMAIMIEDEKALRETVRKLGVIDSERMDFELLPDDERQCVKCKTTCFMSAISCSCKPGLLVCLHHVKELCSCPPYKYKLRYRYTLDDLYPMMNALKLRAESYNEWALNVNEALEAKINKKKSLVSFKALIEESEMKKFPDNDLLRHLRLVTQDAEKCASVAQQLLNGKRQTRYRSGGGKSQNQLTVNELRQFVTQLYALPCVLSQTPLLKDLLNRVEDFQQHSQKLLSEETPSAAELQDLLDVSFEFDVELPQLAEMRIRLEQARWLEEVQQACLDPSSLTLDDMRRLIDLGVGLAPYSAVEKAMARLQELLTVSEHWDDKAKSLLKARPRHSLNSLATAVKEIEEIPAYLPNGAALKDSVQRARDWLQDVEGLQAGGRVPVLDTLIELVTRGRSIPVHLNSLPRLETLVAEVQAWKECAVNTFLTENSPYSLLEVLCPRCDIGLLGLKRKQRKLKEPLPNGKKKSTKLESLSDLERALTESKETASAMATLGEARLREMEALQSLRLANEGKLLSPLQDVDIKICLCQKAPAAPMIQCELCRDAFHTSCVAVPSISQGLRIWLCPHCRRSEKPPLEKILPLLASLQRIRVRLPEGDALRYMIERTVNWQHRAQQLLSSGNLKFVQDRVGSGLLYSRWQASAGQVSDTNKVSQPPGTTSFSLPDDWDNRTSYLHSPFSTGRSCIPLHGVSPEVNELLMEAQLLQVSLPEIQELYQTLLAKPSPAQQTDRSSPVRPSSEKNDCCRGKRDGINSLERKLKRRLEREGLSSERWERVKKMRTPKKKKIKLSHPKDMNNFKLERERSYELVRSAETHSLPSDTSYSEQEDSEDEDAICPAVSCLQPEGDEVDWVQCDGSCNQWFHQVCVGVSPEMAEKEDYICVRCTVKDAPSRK
#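 Measured: NADH fluorescence change, 30 min, RT. System: KDM5BΔAP 200 nM final, H3K4me3 peptide, α-KG, Fe(II), ascorbate, NAD⁺ plus FDH, pH 7.5 HEPES. Compounds: titrated, 10 min pre-incubation with enzyme.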
# IP6K1 inhibitor: IP6K1 kinase inhibition; IP6K1 kinase, ADP-Glo luminescence, 2 h; hits give low values; activity change, % (series mostly up to about 58 µM); 140,000 compounds, 0.81% hits; AID 1645851; in the data active means activity change below about -25%; further: on the % scale 0 is the no-effect control and ±100 the full control effect
#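 ADP-Glo luminescence measures ADP made by human IP6K1 during a 2 h RT reaction with ATP/IP6 (mix at 1.3 mM/130 uM); top library doses 57.5 and 19.1 uM final.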
# HEK293 viab: counter-screen for SNCA expression inhibitors: cell viability. Potency, µM (top dose mostly 57.1 µM), inactives show top-dose activity change, negative = cytotoxicity, hits mostly cytotoxic. HEK-293-SNCA-luc viability, GF-AFC fluorescence, 24 h. AID 1671193. 150,000 compounds, 0.12% hits;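 further: potency means the concentration at half of the fitted maximal effect; 0% = DMSO-treated cells and -100% = medium-only wells without cells; nearly all actives have a fitted effect of over 30% in size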
#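 HEK-293-SNCA-luc cells (1500/well) plated 24 h, then exposed 24 h to a dilution series; GF-AFC added 30 min at 37C, fluorescence 405/540 nm; normalised to medium-only and DMSO wells, Hill fit.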
# The depositor's hits bear a star; i = inactive; ? = inconclusive; . = not tested or not shown; [ ] = another dose, or the depositor's remark. A selection: hits, their analogues and other compounds. The true share with any hit is near 3%. Unless noted, the call rests on the fitted dose curve; in most records, active means well fitted curve in the direction sought with a large enough effect; inconclusive means small, poorly fitted or top-dose-only effect, or another doubt; inactive means no such curve, though single readings can be large; an effect the other way counts as inactive or inconclusive.
SMILES,SNCA expr inhib,KDM5B inh,IP6K1 inhibitor,HEK293 viab
O=C(Cn1ccn2nc(-c3ccccc3)c(CO)c2c1=O)Nc1ccccc1C(F)(F)F,-14.0%,20µM*,10.2,1.5%
COc1ccc(-c2ccc3nnc(CNC(=O)c4ccc(C)cc4C)n3n2)cc1,5.0%,28.2µM*,7.0,-1.9%
Cc1ccc(-c2cc(N3CCCN(C(=O)CCc4ccccc4)CC3)n[nH]2)cc1C,?,15.8µM*,-4.9,?
COc1ccc2c(c1)c(CN1CCc3nn(C)c(=O)n3CC1)cn2C,?,31.6µM*,-11.4,?
COc1ncccc1-c1cn(C)c(=O)n2cc(CN3CC[S+](=O)([O-])CC3)nc12,-18.1%[87.6 µM],i,10.1,0.9%[87.6 µM]
COCCn1ccc2nc(C)c(C(=O)N3CCN(c4ccccc4)CC3)cc2c1=O,.,i,.,.
O=C(Cc1ccccn1)N1CCc2nc(C3CC3)nc(-c3ccc(Cl)cc3)c2C1,-1.0%,.,-8.3,-15.5%
CC1(COc2ccccc2)COc2ccc(C(=O)NCCc3ccccn3)cc2N1 (stereo not given),-29.9%[87.6 µM],31.6µM*,10.5,-6.9%[87.6 µM]
O=C(CCC[C@@H]1[C@H]2CCCN3CCC[C@@H](CN1Cc1ccccc1)[C@@H]23)N1CCCC1,-3.4%,i,-5.5,-4.2%
CCc1noc(-c2cccn3c(CNC(=O)CCc4ccc(OC)cc4)nnc23)n1,-3.2%,i,9.7,14.0%
Cc1ccc(C(=O)N2CCCC2c2nc(CCOCc3ccccc3)no2)s1 (stereo not given),-4.0%,.,-16.6,0.0%
CN1Cc2cccn2CC1CNC(=O)c1nccn1C (stereo not given),-0.1%,14.1µM*,-1.0,-14.2%
Cc1cc(C)cc(-c2ccc(CN3CCCC3C(=O)NCc3cccnc3)cc2)c1 (stereo not given),5.8%,.,12.1,-3.2%
COc1ncc(-c2cc(C(=O)NCc3cccnc3)c3c(c2)N(C)CCO3)cn1,16.2%[87.6 µM],i,-14.2,4.8%[87.6 µM]
COc1cc(OC)cc(C(=O)NCCn2ccn3nc(-c4cccc(OC)c4)cc3c2=O)c1,38.6%,?,-13.0,-13.7%
Cc1cccc(CC(=O)Nc2cccc(-c3nc4cccnc4s3)c2)c1,141.2%,?,29.8,-12.1%
COc1ccc(-c2ccnc3nc(C4CC4)nn23)c(F)c1,?,25.1µM*,-5.3,-2.0%
CC1=C(C(=O)OC(C)C)C(c2ccc(C)cc2)CC(=O)N1Cc1cccc(C#N)c1 (stereo not given),-19.7%,i,8.7,0.6%
CN1CCN(c2ccc(-c3cn(C)c(=O)n4cc(COc5ccnn5C)nc34)cn2)CC1,-2.3%[87.6 µM],39.8µM*,-14.6,3.2%[87.6 µM]
COc1cccc(CCC(=O)NCc2nnc3c(-c4nc(C)no4)cccn23)c1,-17.1%,?,4.5,-7.1%
COc1ccc(OC)c(CN2CCNc3cnc(Nc4cccnc4)cc3C2)c1,-25.7%[87.6 µM],25.1µM*,12.9,6.5%[87.6 µM]
CNC(=O)[C@H]1C[C@]2(CCCCN(CCO)C2=O)N(C(C)=O)[C@H]1c1ccccc1,.,.,-8.3,.
CN1CCN(c2cc(=O)c3ccnc(-c4ccc(F)cc4)c3o2)CC1,3.6%[87.6 µM],28.2µM*,-15.1,-8.3%[87.6 µM]
CCCN(C)c1nccnc1OC1CCN(C(=O)CC(C)C)C1 (stereo not given),168.5%,?,40.9,3.9%
COc1cccc(-c2ccc(CN3CCCC(NC(=O)c4cccnc4)C3)cc2)c1 (stereo not given),.,.,-5.4,.
SMILES,SNCA expr inhib,KDM5B inh,IP6K1 inhibitor,HEK293 viab
O=c1cc(-c2ccccn2)oc2c(-c3cn[nH]c3)nccc12,?,?,-7.4,-16.9%[87.6 µM]
O=C(COCC1CCCO1)N1CCc2onc(-c3ccc4c(c3)OCO4)c2C1 (stereo not given),-1.6%,22.4µM*,24.3,3.2%
N#Cc1ccc(CN2CCC3(COc4ccccc4C(=O)N3)C2)cc1 (stereo not given),-11.7%[87.6 µM],39.8µM*,16.6,10.7%[87.6 µM]
O=C(NC1CCCCC1)c1ccc2nnc(-c3ccc(F)cc3)n2c1,33.3%,.,6.0,-1.5%
CN1Cc2cccn2CC1CNC(=O)c1cccc(F)c1 (stereo not given),-16.6%,25.1µM*,16.2,3.3%
COc1ccc(-c2ccnc3nc(-c4cccs4)nn23)c(F)c1,-6.1%,14.1µM*,2.5,2.1%
O=C(Nc1ccc(Cl)cc1Cl)c1ccc2cncn2c1,97.3%[87.6 µM],28.2µM*,-5.2,-2.4%[87.6 µM]
CNC(=O)c1ccc2c(c1)NC(C)(COc1ccccc1)CO2 (stereo not given),-16.0%[87.6 µM],31.6µM*,-7.4,-8.9%[87.6 µM]
O=C(NCc1nnc2n1CCC2)c1ccc2nc(-c3ccc(F)cc3)cn2c1,20.8%,31.6µM*,11.0,6.4%
CN(C)CCNC(=O)c1cc(-c2ccccc2F)cc2c1OCCN2Cc1cccnc1,?,35.5µM*,-20.1,?
CC(=O)NCC(=O)N1CCCn2cc(-c3cccc(C#N)c3)nc21,-19.4%,i,9.6,-11.2%
C#CCNC(=O)c1cc(-c2cccc(F)c2)nc2c1cnn2C,.,.,13.7,.
COc1ccc(Cl)cc1NC(=O)CCS(=O)(=O)c1nc(-c2cccs2)cc(C(F)(F)F)n1,28.2µM*,?,-9.9,-22.7%
Cc1ccc(-c2ccc3nnc(CNC(=O)c4ccc5c(c4)OCO5)n3n2)cc1,-1.1%,i,3.2,-7.4%
O=C(NCc1ccccc1F)c1cc(Br)cn2ccnc12,30.7%,22.4µM*,-9.9,-1.6%
CCCCCn1c(COc2ccccc2Cl)n[nH]c1=S,.,i,.,.
C[C@@H]1CN(C(=O)c2ccc3c(c2)NC(C)(COCC2CC2)CO3)C[C@H](C)O1 (stereo not given in full),-12.1%[87.6 µM],i,4.8,12.6%[87.6 µM]
CC(C)(C)c1ccc(NC(=O)O[C@@H]2CO[C@H]3[C@@H]2OC[C@@H]3Nc2nccc(-c3ccc(-c4ccccc4)cc3)n2)cc1,-29.6%,i,11.6,-16.9%
Cc1cccc(CNC(=O)c2c(C)noc2-c2cccs2)c1,-1.6%,28.2µM*,6.4,-0.8%
CC(C)(C)CC(=O)N[C@H]1C[C@H]2C(=O)Nc3ccc(-c4cccs4)cc3C(=O)N2C1,-0.5%[87.6 µM],17.8µM*,13.1,-0.6%[87.6 µM]
CC1(COc2ccccc2)COc2ccc(C(=O)NCCOc3ccccc3)cc2N1 (stereo not given),?,39.8µM*,1.9,-25.5%[87.6 µM]
C=CCOC(=O)C1=C(C)N=C2SC=C(CC(=O)N3CCCC3)N2C1c1ccccc1Cl (stereo not given),8.4%,28.2µM*,8.5,-13.5%
CC(C)CN1CCC[C@H]1c1nc(-c2ccnc(N3CCOCC3)c2)no1,1.3%[87.6 µM],31.6µM*,-0.2,-11.4%[87.6 µM]
CNC(=O)C1(C)CN(Cc2ccccc2)Cc2ccc(NCC(C)C)nc21 (stereo not given),-27.7%[87.6 µM],?,13.4,-24.7%[87.6 µM]
CCN(Cc1ccccc1)C(=O)CCC1CCN(S(=O)(=O)c2ccccc2)CC1,-29.0%,25.1µM*,14.8,2.7%
SMILES,SNCA expr inhib,KDM5B inh,IP6K1 inhibitor,HEK293 viab
O=C(NCc1ccc(Cl)cc1)C1CCc2nnc(C3CCN([S+](=O)([O-])c4ccccc4Cl)CC3)n21 (stereo not given),6.7%,.,18.2,-12.8%[12.5 µM]
CCc1nn(CC(=O)NCCCc2ccccc2)c(=O)c2cc3ccccc3n12,28.2µM*,i,7.8,4.3%
Cc1cc(NC(=O)CSc2ncnc3ccccc23)ccc1Br,.,i,.,.
CC(C)NC(=O)C[C@@H]1c2nc(NC(=O)c3ccc(C(C)(C)C)cc3)sc2C[C@@H]2[C@](C)(CO)[C@H](O)CC[C@]21C,15.1%,31.6µM*,-5.2,-9.6%
O=C1[C@@H]2C[C@@H](CN2Cc2ccnc3ccccc23)Oc2ccccc2N1CC1CC1,-16.3%[87.6 µM],35.5µM*,-7.5,-5.0%[87.6 µM]
COc1ccc(CN[C@@H]2C=C[C@@H](c3c(C)nn(-c4ccc(OC)cc4)c3C)C2)cc1,40.5%[87.6 µM],?,-8.2,-24.1%[87.6 µM]
Cc1nn(-c2ccccc2)c2c1C(C1CC1)N(C1CCN(C(=O)c3ccccc3F)C1)C2=O (stereo not given),.,.,0.4,.
